PglD inh – C. jejuni PglD acetyltransferase inhibitors, primary screen, biochemical, DTNB colorimetric, single point; purified PglD enzyme, DTNB colorimetric CoA detection; inhibition, % at 12.5 µM; UDP-N-acetylbacillosamine N-acetyltransferase PglD (Campylobacter jejuni); 0.098% of 360,000 active; in the data active = inhibition above about 16%, passing the limit was not always enough; inconclusive = no clear call, values can overlap the other calls
Rtt109 HAT inh – inhibitors of C. albicans Rtt109/Vps75 HAT, primary screen, biochemical, ThioGlo CoA-SH fluorescence, plate reader; 0.16% of 330,000 active; inhibition, % at 34.9 µM; purified Rtt109/Vps75, 4 h; Histone acetyltransferase RTT109 (Candida albicans (strain SC5314 / ATCC MYA-2876)), …; AID 540336, 2011;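 active = inhibition of at least 50% in every replicate; inconclusive = best replicate reaches 50% inhibition but some replicates fall short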
Target sequence (Q5AAJ8 whole entry, looked up): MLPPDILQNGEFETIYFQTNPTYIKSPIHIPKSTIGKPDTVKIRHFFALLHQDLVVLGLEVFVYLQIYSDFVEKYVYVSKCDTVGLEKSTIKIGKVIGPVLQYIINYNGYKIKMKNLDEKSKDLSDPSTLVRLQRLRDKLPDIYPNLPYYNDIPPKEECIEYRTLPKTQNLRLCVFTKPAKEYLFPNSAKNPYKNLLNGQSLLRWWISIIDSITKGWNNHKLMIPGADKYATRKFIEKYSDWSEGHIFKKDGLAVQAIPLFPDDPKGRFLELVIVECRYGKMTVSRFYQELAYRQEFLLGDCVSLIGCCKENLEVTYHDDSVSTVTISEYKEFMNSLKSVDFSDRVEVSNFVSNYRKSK
Glyco luc inh – increase of ERlucT glycosylation luciferase signal, primary screen, N-linked glycosylation inhibitor project, D54 ERlucT cells, luminescence, set 2; D54 ERlucT glycosylation luciferase reporter, 24 h; percent of 100 nM tunicamycin response; reporter increase, % at 12.5 µM; 0.23% of 360,000 active; AID 588692, 2011;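 active = mean luciferase reporter signal, scaled so untreated is 0 and the glycosylation-blocking control 100, at or above a set limit in every replicate; inconclusive = mean reaches the limit but not every replicate does; inactive = mean below the limit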;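 also: luciferase carries N-glycosylation sites so blocking glycosylation raises the light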
DENV2 CPE rescue – inhibitors of DENV2 cytopathic effect, primary screen, cell-based, plate reader, single concentration | DENV2-infected cells, cytopathic effect rescue | AID 651640, 2012 | CPE inhibition, % at 9.99 µM | 1.7% of 350,000 active; in the data active = CPE inhibition above about 20%, passing the limit was not always enough; inconclusive = no clear call, values can overlap the other calls; tested in BHK-21 cells
Numbers stand for hits. This is one part of a sample in which hits are shown more often than they occur.

Screening C[C@@H]1CN([C@@H](C)CO)C(=O)c2c(c3ccccc3n2C)-c2ccccc2CO[C@H]1CN(C)Cc1cccc2c1OCCCO2 returned DENV2 CPE rescue 21.4.
Cc1ccc(-n2nc(C)c(NC(=O)CCl)c2C)cc1C was read as PglD inh inactive, Rtt109 HAT inh inactive and Glyco luc inh 48.
Screening CO[C@H]1CN(C)C(=O)c2ccc(NC(=O)Nc3cc(F)ccc3F)cc2OC[C@@H](C)N(C(=O)c2ccccn2)C[C@H]1C returned PglD inh inactive and DENV2 CPE rescue 37.7.
Screening COc1ccccc1NC(=O)N1CCCCN2[C@H](C1)[C@@H](c1ccc(-c3cccc(C)c3)cc1)[C@@H]2CO returned PglD inh inactive and DENV2 CPE rescue inactive.
`CC(C)(C)C1CCC(=O)N(CCOc2ccccc2)CC1` (centres undefined) gave PglD inh inactive, Rtt109 HAT inh inactive, Glyco luc inh inactive and DENV2 CPE rescue 66.
Screening CN1OC[C@@H]2CN(C(=O)NC3CCCCC3)[C@H](c3ccc(N4CCCCC4)cc3)C[C@@H]21 returned PglD inh inactive, Glyco luc inh inactive and DENV2 CPE rescue 22.
CN(C)CC#Cc1ccc([C@H]2[C@@H](CO)N3CCCCN(S(=O)(=O)c4ccccc4)C[C@H]23)cc1 was read as PglD inh inactive and DENV2 CPE rescue inactive.
C[C@@H]1CCCCO[C@H](CN(C)CC2CC2)[C@@H](C)CN([C@H](C)CO)C(=O)c2cc(NS(=O)(=O)c3cccs3)ccc2O1 was read as PglD inh inactive and DENV2 CPE rescue inactive.
`O=C(Nc1cccc(C(=O)O)c1)/C(=C\c1ccco1)NC(=O)c1ccccc1` gave PglD inh inactive, Rtt109 HAT inh inactive, Glyco luc inh inactive and DENV2 CPE rescue 50.
For CCCNC(=O)C[C@H]1C[C@H]2c3cc(NC(=O)CC4CC4)ccc3O[C@H]2[C@@H](CO)O1 the results were PglD inh inactive and DENV2 CPE rescue inactive.
Screening C[C@@H]1CCCCO[C@H](CN(C)C)[C@@H](C)CN([C@H](C)CO)C(=O)c2cc(NS(=O)(=O)c3cccs3)ccc2O1 returned PglD inh inactive and DENV2 CPE rescue inactive.
`CC(OC(=O)c1ccc2c(=O)n3c(nc2c1)CCC3)C(=O)NC1CCCCC1C` (centres undefined) gave PglD inh inactive, Rtt109 HAT inh inactive, Glyco luc inh inactive and DENV2 CPE rescue 33.
For CC(C)NC(=O)N(C)C[C@@H]1Oc2ccc(NC(=O)c3ccncc3)cc2C(=O)N([C@@H](C)CO)C[C@H]1C the results were PglD inh inactive and DENV2 CPE rescue inactive.
For CC(N)c1csc(Nc2ccc(C(=O)NCCCO)cn2)n1 (centres undefined) the results were PglD inh inactive, Glyco luc inh inactive and DENV2 CPE rescue 30.
`CCCCc1cc(=O)oc2cc(C)cc(OCC(=O)N3CCC(C(N)=O)CC3)c12` gave PglD inh inactive, Rtt109 HAT inh inactive, Glyco luc inh inactive and DENV2 CPE rescue 61.
Screening CC(=O)N1[C@H](CO)[C@H](c2ccc(-c3cccnc3)cc2)[C@H]1CNC(=O)C1CC1 returned DENV2 CPE rescue 47.
For COc1ccc(S(=O)(=O)N(C)C[C@@H]2OCCCC[C@H](C)Oc3ccc(NS(=O)(=O)c4ccccc4)cc3C(=O)N([C@H](C)CO)C[C@H]2C)cc1 the results were PglD inh inactive and DENV2 CPE rescue inactive.
Screening COc1ccc(CN(C)C[C@@H]2OCCCC[C@@H](C)Oc3ccc(NS(=O)(=O)c4ccc(Cl)cc4)cc3C(=O)N([C@@H](C)CO)C[C@H]2C)cc1 returned PglD inh inactive and DENV2 CPE rescue 34.
`CCN(Cc1ccccc1)c1ccccc1` gave PglD inh inactive, Rtt109 HAT inh inactive, Glyco luc inh inactive and DENV2 CPE rescue 37.
COCCNC(=O)C1(C)CCCN(C(=O)c2ccc(C(=O)OC)cc2)C1 (centres undefined) was read as PglD inh inactive, Glyco luc inh inactive and DENV2 CPE rescue inactive.
For O=C(c1ccc2c(c1)OCO2)N1C[C@@H]2[C@H](c3ccccc31)[C@@H](CO)N2Cc1ccc2c(c1)OCO2 the results were PglD inh inactive and DENV2 CPE rescue inactive.
Cc1nc(C(F)(F)F)ccc1C(=O)N1CCC1(C)C(=O)NS(C)(=O)=O (centres undefined) was read as PglD inh inactive, Glyco luc inh inactive and DENV2 CPE rescue inactive.

Compound activity deposited in PubChem by Broad Institute.
